# Screening data: PubChem, National Center for Advancing Translational Sciences (NCATS)
# 4-MU autofl – qHTS Assay for Spectroscopic Profiling in 4-MU Spectral Region. compound autofluorescence, 340/450 nm, 4-MU equivalents; active compounds read high. max dye-equivalent concentration, M. hit rate 11% among 59,000; in the data active = max dye-equivalent concentration above about 10 nM; inconclusive = mostly about 1.1 nM to 9.6 nM
#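 Compounds in 100 mM Tris, pH 8.0, sat 15 min at room temperature before fluorescence was read at 340 nm excitation/450 nm emission; a per-plate six-point 4-MU standard curve converted signals to dye-equivalent concentration at each compound concentration.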
# CRE-bla Fsk – Cell signaling CRE-BLA (Fsk stim); Potency, µM (titrated, usually from 38.2 µM), inactives show top-dose activity change, negative = inhibition, actives largely listed as activators; hit rate 2.5% among 71,000; AID 662, 2007; CHO CRE-bla reporter (cAMP response element driving beta-lactamase), forskolin EC10, beta-lactamase ratio; active = well fitted activation curve with a large enough effect in the signal ratio, with a control signal flat, not every such curve was filed as active; inconclusive = small, poorly fitted or top-dose-only effect, or effect the other way, or a change in a side signal; the % refers to the signal ratio; note: potency is the fitted concentration of half-maximal effect; % of control where 0% means no effect
#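 Titrated compounds plus EC10 NKH 477 on CHO CRE-bla cells, 3 h, 37 °C. CCF4, 2 h RT. Ratio 460/530 nm → AC50.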
# HADH2 inhib – qHTS Assay for Inhibitors of HADH2 (Hydroxyacyl-Coenzyme A Dehydrogenase, Type II); 3-hydroxyacyl-CoA dehydrogenase type-2 (Homo sapiens), Q99714; recombinant HADH2, NADH fluorescence, beta-hydroxybutyryl-CoA; Potency, µM (series often up to 57.1 µM), inactives show at the top dose activity change, negative = inhibition, most hits filed as inhibitors; hit rate 3.4% among 73,000; note: potency is the fitted concentration of half-maximal effect; % is set by controls: 0 for no effect and ±100 for the full control effect; nearly all actives have a fitted effect of over 60% in size
# Target sequence (Q99714 whole entry, looked up, one chain of several): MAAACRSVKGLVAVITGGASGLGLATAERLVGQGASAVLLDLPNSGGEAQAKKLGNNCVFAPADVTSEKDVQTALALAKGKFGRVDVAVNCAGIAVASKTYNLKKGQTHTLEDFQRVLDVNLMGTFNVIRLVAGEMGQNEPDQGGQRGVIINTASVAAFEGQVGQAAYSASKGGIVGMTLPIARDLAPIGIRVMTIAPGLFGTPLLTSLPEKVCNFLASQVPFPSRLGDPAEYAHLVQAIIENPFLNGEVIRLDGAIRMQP
#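 20 nM HADH2 + cpd, 15 min RT; add 1 mM NAD+/90 uM beta-hydroxybutyryl-CoA; kinetic fluorescence 360/450 nm, 4 min. Tris-HCl pH 9.0, 0.01% Tween-20.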
# AID923 – qHTS Assay for Allosteric/Competitive Inhibitors of Caspase-1: Spectroscopic Profiling in AFC Spectral Region | Potency, µM (top dose mostly 57.5 µM), without a hit: top-dose fluorescence increase, most hits filed as activators | compound fluorescence, AFC spectral region (405/520 nm) | hit rate 1.1% among 75,000; note: potency is the fitted concentration of half-maximal effect; 0% is about no effect
#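 Compound autofluorescence profiled at 405 nm ex/520 nm em during kinetic caspase 1 run (50 nM enzyme, 5 uM Ac-WEHD-AFC, HEPES pH 7.5, 10 mM DTT). Titration up to 57 uM; baseline from regression intercept, normalized to AFC standard curve.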
# A350 autofl – qHTS Assay for Spectroscopic Profiling in A350 Spectral Region | Compound autofluorescence, 340/450 nm, Alexa 350 dye-equivalents; active compounds read high | max dye-equivalent concentration, M | hit rate 11% among 59,000 | AID 590, 2007; in the data active = max dye-equivalent concentration above about 10 nM; inconclusive = mostly about 1.1 nM to 9.6 nM
# HSD17B inhib – qHTS Assay for Inhibitors of HSD17B4, hydroxysteroid (17-beta) dehydrogenase 4; recombinant HSD17B10, NADH fluorescence kinetic; Potency, µM (top dose mostly 57.1 µM), without a hit: top-dose activity change, negative = inhibition, hits mostly inhibitors; hit rate 7.6% among 75,000;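 note: the protocol describes HADH2 (HSD17B10) and not the HSD17B4 of the title; potency is the fitted concentration of half-maximal effect; % is set by controls: 0 for no effect and ±100 for the full control effect; nearly all actives have a fitted effect of over 70% in size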
#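 His-tagged E. coli-expressed HADH2 at 20 nM in 100 mM Tris-HCl pH 9.0 with 0.01 % Tween-20, preincubated 15 min with compound at room temperature. Reaction with 1 mM NAD+ and 90 uM beta-hydroxybutyryl coenzyme A; NADH fluorescence (360/450 nm) read kinetically over 4 min, last minus first point.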
# CHO via 24h – Cell Viability - CRE-beta lactamase CHO cell - 24 hr assay. shares compounds with CRE-bla Fsk. CRE-bla CHO viability, ATP luminescence, 24 h. activity, negative = viability loss, % at 46.1 µM. 120 tested, under 10 active
# CHO via 40h – Cell Viability - CRE-beta lactamase CHO cell - 40 hr assay; shares compounds with CRE-bla Fsk; CRE-bla CHO viability, ATP luminescence, 40 h; Potency, µM, for inactives: max response, hits mostly inhibitors; 120 tested, under 10 active
# CREB luc CRC – Confirmation Concentration-Response Assay for Cell signaling CRE-BLA (Fsk stim) - HEK293 CREB Luciferase; shares compounds with CRE-bla Fsk; HEK293 CRE-luc2P, NKH477 EC10 potentiation, luminescence, 4 h; Potency, µM (doses to about 38.3 µM), without a hit: at the top dose activity, positive = activation, most hits filed as activators; hit rate 80% among 120; AID 907, 2007
# Starred values were filed as active, the others as inactive; i = inactive; u = inconclusive; x = no result given; [ ] = remark or other dose. The list is not random: actives were taken first. Their share in the collection is about 14%. Unless noted, calls come from the whole dose curve; as a rule, active = well fitted curve in the direction sought with a large enough effect; inconclusive = small, poorly fitted or top-dose-only effect, or another doubt; inactive = no such curve, though single readings can be large; an effect the other way counts as inactive or inconclusive.
SMILES,4-MU autofl,CRE-bla Fsk,HADH2 inhib,AID923,A350 autofl,HSD17B inhib,others
O=[N+]([O-])c1ccccc1O,x,-6.0%,0.7%,0.6%,x,1.0%,
Cc1cccc(N2CCc3c2nc2ccccc2c3N)c1,3.11e-07M*,0.4%,105.0%,0.3%,2.99e-07M*,31.6µM*,
COc1ccc(N)cc1,x,6.3%,6.2%,4.7%,x,0.5%,
COc1ccc(CN2C(=O)CC(=O)NC2=O)cc1,i,u,-11.3%,2.9%,i,-0.9%,
CCc1ccc(OCCCN=C(C)c2c(O)n(C)c(=O)n(C)c2=O)cc1,x,-15.7%,-9.7%,1.7%,x,-14.2%,
CCCCn1c(O)c(C=NC2CC3CCC2(C)C3(C)C)c(=O)[nH]c1=O (stereo not drawn),1.59e-07M*,12.6µM*,1.0%,7.1%,1.54e-07M*,-18.8%,
Cc1ccccc1[N+](=O)[O-],x,-0.3%,31.6µM*,-0.9%,x,-3.4%,
C[N+]1(C)CCc2cc3c(cc2[C@@H]1[C@@H]1OC(=O)c2c1ccc1c2OCO1)OCO3,i,0.9%,6.5%,6.8%,i,4.5%,
OC(c1ccc(F)cc1)C(c1ccccc1)N1CCOCC1 (stereo not drawn),i,x,x,x,i,x,
C[C@@]12CCC(=O)C=C1C=C[C@H]1[C@H]3CC[C@](O)(CCC(=O)O)[C@]3(C)CC[C@@H]12,u,12.9%[17.1 µM],-0.8%[25.6 µM],3.3%[25.7 µM],u,1.6%[25.6 µM],
CC(=O)c1c(C)nc2ccccc2c1N,u,u,15.2%,-0.6%,1.03e-08M*,25.1µM*,
O=c1[nH]c(N2CCN(Cc3ccc4c(c3)OCO4)CC2)nc2c1CCC2,i,-1.9%,2.0%,-1.4%,u,1.9%,
CNC(C)C1CC[C@H](N)[C@@H](OC2C(N)C[C@H](N)[C@@H](OC3OC[C@](C)(O)C(NC)[C@H]3O)C2O)O1 (stereo partly drawn),x,x,x,-2.2%,x,10.4%,
CC1/C=C/C=C/CC/C=C/C=C/C=C/C=C/C(OC2OC(C)C(O)C(N)C2O)CC2O[C@](O)(CC(O)C(O)CCC(O)CC(O)CC(O)CC(=O)OC(C)C(C)C1O)CC(O)C2C(=O)O (stereo partly drawn),x,x,x,0.3%,x,9.6%,
O=c1[nH]c(=O)n(C2CCCCCC2)c(O)c1C=NCCCN1CCOCC1,i,1.9%,2.8%,1.3%,u,6.9%,
